Test [1] can be described thus: NCI Yeast Anticancer Drug Screen. Data for the rad50 strain (AID 155).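 Also: 0% = growth of vehicle-only cultures of the same strain.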 Conditions: S. cerevisiae rad50 strain growth inhibition, active compounds read high. A digest of the protocol:
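DNA repair mutant yeast, compound exposure, growth read-out; inhibition is taken relative to vehicle.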

Test [2] can be described thus: NCI Yeast Anticancer Drug Screen. Data for the mec2-1 strain (AID 157). As to conditions: S. cerevisiae mec2-1 strain, active compounds read high. A digest of the protocol:
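Growth inhibition is read against vehicle-treated controls after compound exposure of the mec2-1 yeast strain, which is defective in DNA damage repair or cell cycle control.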

The nature of test [3]: NCI Yeast Anticancer Drug Screen. Data for the sgs1 mgt1 strain (AID 161).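 Also: 0% = growth of cultures given vehicle only.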 Conditions: S. cerevisiae sgs1 mgt1 strain, active compounds read high. In a few lines: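 Growth of a repair-deficient yeast mutant was monitored after compound treatment and expressed as inhibition relative to vehicle-treated cultures.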
A short description of test [4]: NCI Yeast Anticancer Drug Screen. Data for the cln2 rad14 strain (AID 165).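 Also: 0% = growth equal to vehicle treated cultures.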 As to conditions: S. cerevisiae cln2 rad14 strain, active compounds read high. In a few lines:
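Growth inhibition, relative to vehicle-treated controls, is the read-out. The test organism is a yeast strain with defined genetic alterations, cln2 rad14.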

Test [5] in a line: NCI Yeast Anticancer Drug Screen. Data for the bub3 strain (AID 167). As to conditions: S. cerevisiae bub3 mutant strain, active compounds read high. In a few lines: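 In this screen, a yeast mutant lacking normal mitotic checkpoint function is challenged with compound. Relative growth versus vehicle gives the inhibition value.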
Test [6] is described as follows: NCI Yeast Anticancer Drug Screen. Data for the mlh1 rad18 strain (AID 175). As to conditions: S. cerevisiae mlh1 rad18 strain growth inhibition, active compounds read high. In a few lines:
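Cells of a genetically altered yeast strain, deficient in DNA damage repair, were treated with compound. Their growth was then compared with that of vehicle-treated cultures to give inhibition.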

The mark [7] stands for this setting: at 5.0 µM (retest, dose inferred, filed as 0.5).
[8] abbreviates: at 50.0 µM (retest, dose inferred, filed as 5.0).

Each structure is given as a SMILES string. The panel holds about 79,000 compounds, 15% with a hit somewhere; the sample as a whole holds those more often. A number with no mark means an inactive call. Activity calls are given as the source filed them. Rule as the data show it: active = growth inhibition above about 70%; inactive = the rest.

Consider `CCOC(=O)n1c2ccccc2c(=O)n1CCO`, for which the growth inhibition in test [1] (setting [7]) was -23%; in test [1] (setting [8]), -15%; in test [1] (at 50.0 µM) it was 97.5% (active); in test [2] (setting [7]), -16%; in test [2] (setting [8]), -19%; in test [2] (at 50.0 µM), 98.9% (active). Also, the growth inhibition in test [3] (setting [7]) is -19%; in test [3] (setting [8]), -12%; in test [3] (at 50.0 µM), 87.7% (active); in test [4] (setting [7]) it was -32%; in test [4] (setting [8]) it was -18%; in test [4] (at 50.0 µM), 43.2%. For the same molecule, the growth inhibition in test [5] (setting [7]) is -28%; in test [5] (setting [8]) it was -11%; in test [5] (at 50.0 µM), 97.3% (active); in test [6] (setting [7]), -33%; in test [6] (setting [8]), -11%; in test [6] (at 50.0 µM), 50%.
In the case of `O=C1NC(c2ccccc2)(c2ccccc2)C(=O)N1SC(Cl)(Cl)Cl`, the growth inhibition in test [1] (setting [7]) was 98% (active); in test [1] (setting [8]), 98% (active); in test [1] (at 50.0 µM), 90.3% (active); in test [2] (setting [7]), 100% (active); in test [2] (setting [8]) it was 99% (active); in test [2] (at 50.0 µM), 89.3% (active). Moreover, the growth inhibition in test [3] (setting [7]) is 99% (active); in test [3] (setting [8]), 99% (active); in test [3] (at 50.0 µM), 90.8% (active); in test [4] (setting [7]) it was 99% (active); in test [4] (setting [8]), 99% (active); in test [4] (at 50.0 µM) it was 89.7% (active). In addition, the growth inhibition in test [5] (setting [7]) was 99% (active); in test [5] (setting [8]) it was 98% (active); in test [5] (at 50.0 µM), 88.5% (active); in test [6] (setting [7]) it was 98% (active); in test [6] (setting [8]), 99% (active); in test [6] (at 50.0 µM), 87.2% (active).
As for `Cc1ccc(NC(=O)COC(=O)c2cccc3c(=O)c4ccccc4[nH]c23)cc1`, the growth inhibition was 51% in test [1] (setting [7]); 89% (active) in test [1] (setting [8]); 74.8% (active) in test [1] (at 50.0 µM); 27% in test [2] (setting [7]); 80% (active) in test [2] (setting [8]); 43.3% in test [2] (at 50.0 µM). Moreover, the growth inhibition is 40% in test [3] (setting [7]); 89% (active) in test [3] (setting [8]); 29.6% in test [3] (at 50.0 µM); 21% in test [4] (setting [7]); 69% in test [4] (setting [8]); 61.6% in test [4] (at 50.0 µM). For the same molecule, the growth inhibition in test [5] (setting [7]) is 42%; in test [5] (setting [8]) it was 81% (active); in test [5] (at 50.0 µM), 72% (active); in test [6] (setting [7]), 49%; in test [6] (setting [8]), 94% (active); in test [6] (at 50.0 µM), 49.5%.
Turning to `CCCC(=O)C1=C(O)C(Cc2c(O)c(C)c(O)c(C(=O)CCC)c2O)=C(O)C(C)(C)C1=O`, the growth inhibition is -1% in test [1] (setting [7]); 52% in test [1] (setting [8]); 98.2% (active) in test [1] (at 50.0 µM); 4% in test [2] (setting [7]); 34% in test [2] (setting [8]); 92.9% (active) in test [2] (at 50.0 µM). For the same molecule, the growth inhibition in test [3] (setting [7]) was 6%; in test [3] (setting [8]) it was 56%; in test [3] (at 50.0 µM), 98.5% (active); in test [4] (setting [7]), -4%; in test [4] (setting [8]), 83% (active); in test [4] (at 50.0 µM), 99.1% (active). Besides, the growth inhibition in test [5] (setting [7]) was -1%; in test [5] (setting [8]) it was 92% (active); in test [5] (at 50.0 µM), 98.3% (active); in test [6] (setting [7]) it was 7%; in test [6] (setting [8]), 66%; in test [6] (at 50.0 µM), 99% (active).
For `CC(=O)Nc1ccccc1C(O)(c1ccccc1)c1ccccc1`, the growth inhibition is -2% in test [1] (setting [7]); 0% in test [1] (setting [8]); 14.4% in test [1] (at 50.0 µM); -5% in test [2] (setting [7]); -2% in test [2] (setting [8]); 35.2% in test [2] (at 50.0 µM). Further, the growth inhibition is -5% in test [3] (setting [7]); 1% in test [3] (setting [8]); 16.4% in test [3] (at 50.0 µM); 2% in test [4] (setting [7]); -2% in test [4] (setting [8]); 9.45% in test [4] (at 50.0 µM). Besides, the growth inhibition is -2% in test [5] (setting [7]); 2% in test [5] (setting [8]); 14.7% in test [5] (at 50.0 µM); -5% in test [6] (setting [7]); 1% in test [6] (setting [8]); -31.2% in test [6] (at 50.0 µM).
Take `COC(=O)CC1SC(=S)N(Cc2ccc(Cl)cc2)C1=O` (stereo not given): the growth inhibition in test [1] (setting [7]) was -6%; in test [1] (setting [8]), 80% (active); in test [1] (at 50.0 µM), 98.1% (active); in test [2] (setting [7]), -8%; in test [2] (setting [8]), 61%; in test [2] (at 50.0 µM) it was 92.5% (active). Also, the growth inhibition was 2% in test [3] (setting [7]); 93% (active) in test [3] (setting [8]); 98.5% (active) in test [3] (at 50.0 µM); -59% in test [4] (setting [7]); 28% in test [4] (setting [8]); 55.6% in test [4] (at 50.0 µM). Further, the growth inhibition is -15% in test [5] (setting [7]); 81% (active) in test [5] (setting [8]); 87.5% (active) in test [5] (at 50.0 µM); -25% in test [6] (setting [7]); 88% (active) in test [6] (setting [8]); 98% (active) in test [6] (at 50.0 µM).
Take `O=C1c2ccccc2S(=O)(=O)CC1Br` (stereo not given): the growth inhibition in test [1] (setting [7]) is -7%; in test [1] (setting [8]) it was 96% (active); in test [1] (at 50.0 µM), 99.2% (active); in test [2] (setting [7]) it was -21%; in test [2] (setting [8]), 85% (active); in test [2] (at 50.0 µM), 99.7% (active). The growth inhibition was 13% in test [3] (setting [7]); 98% (active) in test [3] (setting [8]); 99.3% (active) in test [3] (at 50.0 µM); 6% in test [4] (setting [7]); 58% in test [4] (setting [8]); 99.3% (active) in test [4] (at 50.0 µM). Also, the growth inhibition in test [5] (setting [7]) was -4%; in test [5] (setting [8]), 89% (active); in test [5] (at 50.0 µM) it was 99.4% (active); in test [6] (setting [7]) it was 30%; in test [6] (setting [8]) it was 98% (active); in test [6] (at 50.0 µM), 99.2% (active).
Consider `COc1ccc(OC)c(/C=C/NC=O)c1`, for which the growth inhibition in test [1] (setting [7]) is -10%; in test [1] (setting [8]), 10%; in test [1] (at 50.0 µM), -11.4%; in test [2] (setting [7]), -11%; in test [2] (setting [8]) it was -7%; in test [2] (at 50.0 µM) it was 13.2%. Besides, the growth inhibition was -12% in test [3] (setting [7]); -2% in test [3] (setting [8]); -6.4% in test [3] (at 50.0 µM); -15% in test [4] (setting [7]); 5% in test [4] (setting [8]); 49.2% in test [4] (at 50.0 µM). In addition, the growth inhibition in test [5] (setting [7]) is -1%; in test [5] (setting [8]), -2%; in test [5] (at 50.0 µM), -4.35%; in test [6] (setting [7]) it was 5%; in test [6] (setting [8]), -24%; in test [6] (at 50.0 µM), -0.95%.
Consider `Cc1ccc(S(=O)(=O)OCCCCOS(=O)(=O)c2ccc(C)cc2)cc1`, for which the growth inhibition in test [1] (setting [7]) was 0%; in test [1] (setting [8]), 4%; in test [1] (at 50.0 µM), 76% (active); in test [2] (setting [7]), -7%; in test [2] (setting [8]) it was -3%; in test [2] (at 50.0 µM), 26.1%. Also, the growth inhibition in test [3] (setting [7]) was -6%; in test [3] (setting [8]), 4%; in test [3] (at 50.0 µM) it was 15.7%; in test [4] (setting [7]) it was 2%; in test [4] (setting [8]) it was -5%; in test [4] (at 50.0 µM) it was 28.4%. In addition, the growth inhibition in test [5] (setting [7]) was -2%; in test [5] (setting [8]) it was 2%; in test [5] (at 50.0 µM), -17.2%; in test [6] (setting [7]) it was 2%; in test [6] (setting [8]), 1%; in test [6] (at 50.0 µM), 15.1%.
Regarding `O=C(COC(=O)C(c1ccccc1)c1ccccc1)c1ccc(Br)cc1`, the growth inhibition in test [1] (setting [7]) is -2%; in test [1] (setting [8]), 28%; in test [1] (at 50.0 µM), 45.9%; in test [2] (setting [7]), -1%; in test [2] (setting [8]), 23%; in test [2] (at 50.0 µM), 11%. Also, the growth inhibition was 0% in test [3] (setting [7]); 35% in test [3] (setting [8]); -4.25% in test [3] (at 50.0 µM); -5% in test [4] (setting [7]); 28% in test [4] (setting [8]); 11.1% in test [4] (at 50.0 µM). The growth inhibition in test [5] (setting [7]) was 10%; in test [5] (setting [8]), 62%; in test [5] (at 50.0 µM), 88% (active); in test [6] (setting [7]), -1%; in test [6] (setting [8]) it was 27%; in test [6] (at 50.0 µM), 20.9%.
